In all, about 310,000 compounds went through this assay and about 2,600 (0.84%) were called active.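 How the source made its calls: active means fluorescence ratio B-score at or below minus 3 SD of library scores, with starting-brightness B-score within 2 SD (cut at about -4.2 in these data); inactive means the rest.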 The list comes from a sample in which actives are over-represented; it also holds similar structures and randomly drawn compounds.
These compounds were tested against Inward rectifier potassium channel 2 (Mus musculus) (UniProt P35561) (assay: inhibitors of mouse Kir2.1 inward-rectifier potassium channel (AID 1672;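 further: channel flux triggered by added potassium and thallium sulfate stimulus; B-score of peak minus minimum fluorescence over baseline after thallium stimulus; more negative B-score means stronger Kir2.1 block with less thallium influx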)). Settings: HEK293-Kir2.1, FluxOR thallium flux fluorescence; at 10 µM; hits give low values.
Sequence of Inward rectifier potassium channel 2 (Mus musculus) (P35561 whole entry, looked up): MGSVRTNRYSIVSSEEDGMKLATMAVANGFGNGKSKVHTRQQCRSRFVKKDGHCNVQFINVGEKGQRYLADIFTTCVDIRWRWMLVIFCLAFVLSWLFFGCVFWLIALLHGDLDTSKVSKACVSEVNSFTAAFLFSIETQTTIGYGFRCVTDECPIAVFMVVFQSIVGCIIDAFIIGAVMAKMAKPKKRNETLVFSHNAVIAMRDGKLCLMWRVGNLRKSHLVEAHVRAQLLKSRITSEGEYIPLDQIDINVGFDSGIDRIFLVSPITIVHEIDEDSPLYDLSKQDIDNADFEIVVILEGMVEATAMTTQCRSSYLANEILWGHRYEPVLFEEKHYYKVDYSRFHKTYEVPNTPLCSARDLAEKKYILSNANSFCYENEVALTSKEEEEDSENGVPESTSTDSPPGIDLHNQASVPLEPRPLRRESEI

B-score, inactive:
Cc1ccc(C)c(CN2CCC(CNC(=O)Nc3ccc(C)c(F)c3)CC2)c1 -0.54
CCCCCN(C(=O)CCC(=O)OCCOc1ccc(OC)cc1)c1c(N)n(CCCC)c(=O)[nH]c1=O 0.11
COc1ccc(S(=O)(=O)N2CCCCC2)cc1NC(=O)COc1ccccc1 0.95
Cc1ccc(-c2nn(-c3ccc(F)cc3)cc2C(=O)NCC(c2cccs2)N2CCOCC2)cc1 (stereo not drawn) 1.38
O=C(CSc1nc(=O)n2ccccc2n1)Nc1ccc2c(c1)OCCO2 0.08
C=CCC1(C(=O)N(C)Cc2ccccc2)CCN(C(=O)OC(C)(C)C)CC1 0.59
O=C(CCC1CCCCC1)Nc1cc(C(F)(F)F)ccc1N1CCOCC1 -0.88
CCn1c(COc2cccc(OC)c2)nnc1SCC(=O)N1CCOCC1 0.86
c1ccc(Cc2ccc(OCCn3ccnc3)cc2)cc1 -1.84
CCCCOc1ccc(C(=O)NCc2ccncc2)cc1 0.24
Nc1ccccc1/C=N\N=C/c1ccccc1N -1.02
CN(C)CCOC1c2ccccc2-c2ccccc21 0.04
CC(=O)c1sc(N)nc1C 0.05
CC1CC(=O)Nc2ccccc2N1S(=O)(=O)c1cccs1 (stereo not drawn) -0.1
N=C(N)SCc1cccc2ccccc12 -3.09
CCN1C(=O)[C@@H]2[C@@H](c3ccc(-c4ccccc4)cc3)N3CCCC[C@@]3(C(=O)OC)[C@@H]2C1=O 2.48
COc1ccccc1OCC(=O)Nc1ccccc1C(=O)NC1CC1 -0.05
CCc1cccc(C)c1NC(=O)COC(=O)CNC(=O)c1cccs1 -0.01
COc1ccc(F)cc1S(=O)(=O)NCC(c1ccc2c(c1)OCO2)N1CCN(C)CC1 (stereo not drawn) -0.39
O=C(CSc1nnc(-c2cccnc2)n1Cc1ccco1)c1ccc(Cl)c(Cl)c1 -0.81
Cc1nc(-c2ccccc2)sc1C1(C)CC(c2cccnc2)=NO1 (stereo not drawn) -0.61
CC(C)(C)n1nc(Cc2cccc3ccccc23)c(C#N)c1N 0.39
CCOc1ccc(NC(=O)CN(C)C(=O)COc2cccc(CC)c2)cc1OCC -1.11
COc1ccccc1CSc1ncc(-c2ccc([N+](=O)[O-])cc2)[nH]1 0.65
CCCc1nc(SCC(=O)Nc2ccc(S(=O)(=O)N(C)C)cc2)c2ccccc2n1 0.71
O=C(CSc1nnc(-c2cnccn2)n1Cc1ccco1)c1ccc(Cl)c(Cl)c1 0.04
CCOC(=O)c1cc(C(C)C)sc1NC(=O)COC(=O)c1nccnc1N -0.16
Cc1ccc(-c2nn(-c3ccccc3)cc2C(=O)NCCCN2CCCC2=O)cc1 -0.8
Cc1ccc(N2CC(C(=O)N3CCC4(CC3)CC(=O)c3ccccc3O4)CC2=O)cc1C (stereo not drawn) 0.05
CCN(CC)CCOCCOc1ccc(Cl)c2ccccc12 -2.53
Cc1nc2c(c(C)nn2-c2ccccc2)c(C)c1C -0.74
O=C(c1ccc(OC2CCN(C/C=C/c3ccc(F)cc3)CC2)cc1)N1CCCCC1 -2.2
O=C(Nc1ccc(OC(F)(F)F)cc1)c1ccc2c(c1)no[n+]2[O-] 0.38
CCCC(O)(c1ccc(OC)cc1)C(CN(C)C)c1ccccc1 (stereo not drawn) -2.85
CCC(c1nnc(SCC(=O)NNC(=O)c2ccccc2)n1Cc1ccccc1)N(C)C (stereo not drawn) 0.93
CC(C)(C)S(=O)(=O)c1ccccc1-c1noc(-c2ccccc2)c1C(N)=O -0.65
Nc1ccc(C(=O)N2CCN(S(=O)(=O)c3ccc(Cl)cc3)CC2)cc1[N+](=O)[O-] 0.63
O=C(NCCc1c[nH]c2ccccc12)c1cccc(Br)c1 -0.14
COc1ccc(C(CNC(=O)c2cccc(S(=O)(=O)Nc3ccccc3Cl)c2)N2CCOCC2)cc1 (stereo not drawn) 0.72
N=c1c2c(-c3ccccc3)c(-c3ccccc3)oc2ncn1Cc1ccco1 1.16
COc1ccc(CCNC(=S)N2CCN(S(=O)(=O)c3ccc(F)cc3)CC2)cc1 0.06
Cc1cc(C)c(C)c(S(=O)(=O)Nc2cccnc2)c1C -0.73
O=C(Nc1cccc2c1CCCC2)c1ccc(F)cc1 -0.09
Cc1csc(NC(=O)CSc2nc(=O)n(CCCN(C)C)c3c2CCC3)n1 1.14
CCN(CC(=O)Nc1cccc(S(=O)(=O)N2CCCCC2)c1)Cc1ccccc1 -0.91
COc1cc(CNCc2cccs2)cc(Br)c1OC -1.78
O=C(COC(=O)c1ccc(F)cc1)Nc1nc2ccc([N+](=O)[O-])cc2s1 -0.31
Cc1ccc(S(=O)(=O)N2CCC(C(=O)NCCC3=CCCCC3)CC2)cc1C 0.61
Cn1ccsc1=NC(=O)c1cc(S(=O)(=O)N2CCOCC2)ccc1Cl -1.21
CC(C)COc1ccc(C(=O)OCC(=O)NCCC2=CCCCC2)cc1 -0.32
C=CCNC(=S)N/N=C/c1ccc(OCc2ccccc2)cc1 -1.45
COc1cccc(CN(C)CC(=O)Nc2sc3c(c2C#N)CCC3)c1 1.34
CN(c1ccc(OCC(=O)O)cc1)S(=O)(=O)c1ccc2ccccc2c1 -1.8
O=C1CSc2ccc(S(=O)(=O)NCc3ccccc3)cc2N1 -1.97
Cc1ccc(SC(C)C(=O)NCc2ccc(F)cc2)cc1 (stereo not drawn) -0.79
CCC(C)N(C(=O)COC(=O)c1nc(Cl)ccc1Cl)C1CCS(=O)(=O)C1 (stereo not drawn) -0.16
Cc1sc(NC(=O)C2=COCCO2)c(C#N)c1C -0.98
Cc1ccn2c(=O)c(NC(=O)c3cccc4ccccc34)c(C)nc2c1 -0.25
CC(NC(=O)CNC(=O)Cc1cccc2ccccc12)c1ccc(S(N)(=O)=O)cc1 (stereo not drawn) 1.18
CCn1c(=N)n(CC(=O)c2cccc(OC)c2)c2ccccc21 -0.01
COc1ccc(S(=O)(=O)NCc2cccnc2)cc1NC(=O)c1ccc(C)cc1 -1.69
O=C(Nc1ccccc1Cl)Nn1cnnc1 1.92
O=C(COc1ccccc1Cl)Nc1ccccc1C(=O)NC1CC1 -1.39
CC(O)C(NS(=O)(=O)c1ccc(Cl)cc1)C(=O)OCc1cc([N+](=O)[O-])cc2c1OCOC2 (stereo not drawn) -0.06
FC(F)(F)c1ccc2c3n(nc2c1)CCN=C3c1ccc(Cl)cc1 0.62
O=C(Nc1cn(-c2ccccc2)nc1-c1ccccc1)c1ccccc1 0
O=C(NCC1CC1)c1onc(CSc2ccccc2)c1C(=O)NCC1CC1 -0.33
COc1cc(C(=O)OCC(=O)N(CC(C)C)C2CCS(=O)(=O)C2)ccc1OCC(C)C (stereo not drawn) 1.65
CSCC(=O)N1CCCC(C(=O)c2cc(F)ccc2F)C1 (stereo not drawn) 1.27
Cc1cccc(Nc2nc(NCCO)nc(N3CCCC3)n2)c1 0.27
CCOc1ccc(NS(=O)(=O)c2ccc(C(=O)NCC(c3ccccc3OC)N3CCCC3)cc2)cc1 (stereo not drawn) -0.36
CC1CN(C(=O)CCC(=O)NCc2cccnc2)c2ccccc2O1 (stereo not drawn) -0.67
CC1CN(S(=O)(=O)c2ccccc2)C(C)CN1S(=O)(=O)c1ccccc1 (stereo not drawn) -1.27
CCN(CC(=O)Nc1ccccc1C(F)(F)F)C(=O)CSCc1c(C)noc1C -0.18
CN(C)CC(O)COc1ccc(C(C)(C)c2ccc(OCC(O)CN(C)C)cc2)cc1 (stereo not drawn) -2.29
Cc1ccc2c(C)c(C(=O)N3CCN(c4ccncc4)CC3)oc2c1C -0.57
COc1ccc(Cl)cc1NC(=O)CN1CCN(C(=O)N2CCOCC2)CC1 -2.11

B-score, active:
COCCNC(=O)COc1ccc(N(C)S(=O)(=O)c2ccc3ccccc3c2)cc1 -5.91
COc1ccc(CCN=C2SCC(=O)N2Cc2ccccc2)cc1OC -8.95
O=C(Nc1cccc(-c2cccc(Cl)c2)c1)C1CCN(C2CCC2)CC1 -4.84
Cc1nnc(SCc2ccc(C(=O)c3ccc(Cl)cc3)o2)n1-c1ccccc1 -6.19
C=CCNC(=S)/N=c1/ccccn1Cc1ccccc1 -6.6
COc1ccccc1CCNS(=O)(=O)c1cc2c3c(c1)C(C)C(=O)N3CCC2 (stereo not drawn) -5.71
CCCCOC(=O)Cn1c(=O)n(CC(=O)OCCCC)c2cc(C)ccc21 -7
CC(=O)N(C1=C(Cl)C(=O)c2ccccc2C1=O)c1ccc(C(=O)O)cc1 -11
Cc1cccc(CN2CCC(CNC(=O)Nc3ccc(F)c(Cl)c3)CC2)c1 -4.23
CC(NC(=O)CCCC1CCCCC1)c1ccc(S(N)(=O)=O)cc1 (stereo not drawn) -5.32
CC1CCCN(CCOCCOc2ccccc2-c2ccccc2)C1 (stereo not drawn) -6.74
CCn1cc(CCC(=O)NCc2ccc(F)cc2)c2ccccc21 -6.18
CCCNC(=O)CSc1nc(Cc2ccccc2)nc2ccccc12 -5.07
Nc1ccccc1SC(C[N+](=O)[O-])c1ccccc1 (stereo not drawn) -7.5
COc1ccccc1-c1n[nH]c2c1[C@H](C)CC[C@H]2C(C)C -5.83
O=C(Nc1cccc(-c2cscn2)c1)C1CCN(Cc2ccsc2)CC1 -7.36
CC(C)(C)NCc1cc(Br)ccc1OC1CCCC1 -4.79
OC(CNCCc1ccc(Cl)cc1Cl)COc1ccccc1 (stereo not drawn) -5.54
CCCC(C(=O)OCCN(CC)CC)(c1ccccc1)c1ccccc1 -5.06
S=C(Nc1ccc(Br)cc1)NC1CCN(Cc2ccccc2)CC1 -9.22
C=C(C)Cn1c(C)cc(C)c(S(=O)(=O)c2ccccc2C)c1=O -4.55

— PubChem BioAssay AID1672 (Johns Hopkins Ion Channel Center, 2009)
